# Compound activity from PubChem BioAssay.
# A selection: hits, their analogues and other compounds. The true share with any hit is near 11%.
# Sm TGR inh: qHTS Assay for the Inhibitors of Schistosoma Mansoni Peroxiredoxins; AID 485364, 2010; purified TGR, DTNB reduction, TNB absorbance 405 nm; hit rate 3% among 360,000; Potency, µM (doses to about 114 µM), for inactives: at the top dose activity change, negative = inhibition, most hits filed as inhibitors; also: % is scaled to controls: 0 for no effect and ±100 for the full control effect; nearly all actives have a fitted effect of over 60% in size
#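 TGR 20 nM + NADPH 100 uM (dispensed conc.), cpd preinc 15 min RT; start with NADPH (500 uM addition) then DTNB (15 mM addition). Kinetic TNB absorbance, 405 nm filter. Four-parameter Hill fit across titration.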
# Pf growth 96h: Primary qHTS for delayed death inhibitors of the malarial parasite plastid, 96 hour incubation; hit rate 6.9% among 320,000; Potency, µM (top dose mostly 28.7 µM), inactives show at the highest dose activity change, negative = inhibition, most hits filed as inhibitors; P. falciparum luciferase reporter growth, 96 h; AID 504834, 2011; also: % is scaled to controls: 0 for no effect and ±100 for the full control effect
#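 P. falciparum expressing integrated firefly luciferase, in erythrocytes at 2% hematocrit, 0.05% parasitemia, incubated with compounds 96 h at 37 C, 5% CO2. Growth inhibition read as loss of luminescence; two-generation exposure targets delayed-death apicoplast inhibitors.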
# Pf growth 48h: Primary qHTS for delayed death inhibitors of the malarial parasite plastid, 48 hour incubation | hit rate 5.9% among 310,000 | P. falciparum luciferase growth in erythrocytes, 48 h | AID 504832, 2011 | Potency, µM (doses to about 28.7 µM), for inactives: at the top dose activity change, negative = inhibition, usual class: inhibitors; also: % is scaled to controls: 0 for no effect and ±100 for the full control effect
#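 Luciferase-expressing parasites in RBCs, 2% Hct / 0.1% parasitemia final; RPMI 1640 + 0.5% Albumax; 37 C, 5% CO2, one generation; luminescence read-out, lower signal = inhibition.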
# AMA1 RON2 block: qHTS for Inhibitors of AMA1-RON; Towards Development of Antimalarial Drug Lead: Primary Screen; AID 720542, 2013; AlphaScreen AMA1-biotinylated RON2 peptide binding; hit rate 0.2% among 360,000; Potency, µM (top dose mostly 58.2 µM), for inactives: at the highest dose activity change, negative = inhibition, actives largely listed as inhibitors; Plasmodium falciparum AMA1 (3D7) - RON2 peptide interaction;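 also: 0% = vehicle wells and -100% = peptide control; nearly all actives have a fitted effect of over 45% in size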
#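 AMA1 (3D7) with his tag at 25 nM final met compounds first, then biotinylated RON2 peptide at 25 nM; detection used donor plus acceptor beads, 10 µg/mL apiece, read by AlphaScreen after 30 min at room temperature.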
# NS1 function inh: qHTS Assay for Inhibitors of Influenza NS1 Protein Function; Potency, µM (titrated, usually from 46.1 µM), for inactives: at the highest dose activity, positive = more growth; hit rate 0.4% among 270,000; calls by dose curve; also: actives are rising curves; nearly all actives have a fitted effect of over 50% in size
#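 Recovery from NS1-induced slow growth read by OD600 in budding yeast switched to galactose assay medium (pH 6.0, -URA) at 1:100 dilution. Compound 23 nl per well; the matching strain lacking NS1 serves as control.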
# Numbers without * were called inactive; ? = inconclusive; · = no result given. Unless noted, calls follow the shape of the dose curve; as a rule, active = well fitted curve in the direction sought with a large enough effect; inconclusive = small, poorly fitted or top-dose-only effect, or another doubt; inactive = no such curve, though single readings can be large; an effect the other way counts as inactive or inconclusive. Potency is read from the fitted curve at half-maximal effect.
SMILES,Sm TGR inh,Pf growth 96h,Pf growth 48h,AMA1 RON2 block,NS1 function inh
COc1ccc(NC2CCCN(C(=O)Cn3ccc(C)n3)C2)cc1OC (centres undefined),-31.1%,5.22µM*,-14.8%,-19.7%,-8.7%
C/C(=N\NC(=O)CC(C)C)c1ccc(Cl)c(Cl)c1,0.5%,?,36.5%,24.8%,2.8%
CCc1cc2ccccc2nc1Cl,·,5.8%,-4.7%,-6.8%,1.8%
Cc1ccc(S(=O)(=O)c2c(N)n(CCCO)c3nc4ccccc4nc23)cc1,0.0%,?,·,8.7%,-10.6%
O=C(CN(CCCN1CCOCC1)C(=O)Cn1nnc(-c2ccc(F)cc2)n1)NC1CCCCC1,0.0%,1.3%,-12.8%,9.3%,5.6%
CCOC(=O)c1c(C)oc2c1c(CN1CCN(C(=O)OCC)CC1)c(O)c1ccccc12,0.562µM*,-30.8%,115.1%,?,-43.1%
CCOC(=O)c1ccc2c(c1)C1C=CCC1C(C(=O)OCC)N2 (centres undefined),31.6µM*,3.0%,11.7µM*,-15.0%,18.8%
CCCCN(CCCC)CCNC(=O)CSCc1ccc(C)cc1,-4.4%,0.0%,?,-20.0%,·
COC(=O)C1(C(=O)OC)Cc2ccccc2N(S(=O)(=O)c2ccc(C)cc2)C1CC(C)=O (centres undefined),·,·,·,-2.6%,·
COc1cccc(N2CCN(C3CC(=O)N(c4ccc(F)c(Cl)c4)C3=O)CC2)c1 (centres undefined),50.1µM*,·,18.7%,0.0%,-5.2%
CC1=CC(=O)C2=C(C)CC(O)C3C(C)C(=O)OC3C12 (centres undefined),-3.5%,13.1µM*,-3.0%,3.3%,4.4%
Oc1ccc(C=NNC(=S)Nc2ccccc2)nc1,·,·,·,-83.5%,·
S=C(Nc1ccc(Cl)c(Cl)c1)NC1CCCCC1,2.2%,0.0%,13.1µM*,58.8%,-30.4%
CCc1nc(NCC2CCCO2)c(C#N)c2c1COC(C)(C)C2 (centres undefined),17.4%,?,?,-7.8%,-10.0%
CCCCN1CCC(n2c(=O)[nH]c3ccccc32)CC1,·,·,·,·,-15.9%
CCC(C)(C)n1nnnc1C(c1ccc2ncccc2c1)N1CCN(Cc2ccc3c(c2)OCO3)CC1 (centres undefined),0.0%,167.7%,-17.8%,3.2%,-2.4%
COc1cccc(NC(=O)Nc2cc(C(=O)NC(C)C)ccc2N2CC3CC(C2)c2cccc(=O)n2C3)c1 (centres undefined),-1.2%,-9.3%,11.7µM*,8.6%,-4.0%
CC(CN1CCN(C)CC1)OC(=O)c1cccc(Cl)c1 (centres undefined),-24.1%,47.5%,5.5%,17.3%,?
O=C(NCc1ccc(F)cc1)c1ccncc1,10.3%,6.57µM*,-13.0%,-8.6%,24.7%
CC(C)NC(=O)CSc1nc2ccccc2n1CC(=O)N(C(C)C)C(C)C,3.3%,4.15µM*,5.1%,0.0%,·
O=C1OC(c2ccccc2)=C/C1=C\N1CCOCC1,20µM*,16.7%,94.5%,-1.9%,-4.8%
O=C(/C=C/c1ccco1)Nc1ccc2c(c1)OCO2,14.1µM*,372.4%,411.8%,-1.2%,·
CC1(C)C2CCC(C2)C1(C)NC(=O)CNCc1cccs1 (centres undefined),-11.9%,1.6%,-7.5%,?,·
COc1cc(C(=O)N/N=C(\C)c2ccc(NC(=O)Cc3ccccc3)cc2)ccc1O,-1.4%,35.1%,8.6%,10.8%,4.1%
Cc1ccc(-n2c(SCC(=O)NCc3ccco3)nc3nc4c(cc3c2=O)COC(C)(C)C4)cc1,22.4µM*,-10.7%,9.28µM*,0.9%,14.1%
Oc1[nH]c2ccccc2c1N=Nc1nc(Nc2ccccc2)nc(N2CCOCC2)n1,-2.9%,?,6.57µM*,4.2%,5.4%
CCc1ccc(CNC(=O)C2CCN(S(=O)(=O)N3CC(C)CC(C)C3)CC2)cc1 (centres undefined),-12.4%,18.3%,-17.3%,-12.6%,-0.4%
CC(C)(C)OC(=O)N1Cc2ccccc2C[C@H]1C(=O)NCC(=O)NCC1CCCO1 (some centres undefined),-1.1%,25.4%,14.2%,0.0%,-8.8%
CCc1nc(N2CCN(C(=O)c3ccco3)CC2)c2c3c(sc2n1)CCCC3,56.2µM*,40.9%,?,-14.6%,-7.9%
CCCc1nc2oc3c(NCCN(C)C)ncnc3c2c2c1CCCC2,3.1%,?,13.1µM*,-15.3%,-2.3%
